# Only some compounds are listed: those with a hit (about 7.3% of all), similar ones and a draw of the others.
# ELG1 genotoxic – induces genotoxicity in HEK293T cells with luciferase-tagged ELG1; HEK293T ELG1-luciferase reporter, luminescence, 16 h; Potency, µM (doses to about 46 µM), for inactives: top-dose activity change, positive = activation, hits mostly activators; 1.3% of 330,000 active; further: % of control where 0% means no effect; nearly all actives have a fitted effect of over 60% in size
#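 ELG1-luciferase HEK293T cells, 2,000/well; compound pinned in; 16 hr, 37 °C, 5% CO2; ONE-Glo, 30 min RT; luminescence on CCD imager.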
# Rab9 promoter act – activates the Rab9 promoter. Huh7 Rab9 promoter-luciferase reporter, luminescence, 24 h. Potency, µM (top dose mostly 9.22 µM), for inactives: at the top dose activation, negative = inhibition, most hits filed as activators. 2.8% of 320,000 active; further: % of control where 0% means no effect; nearly all actives have a fitted effect of over 60% in size
#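 Cells were plated at 1500 per well in reduced-serum medium with 10% FBS and left 2 h. Compound in DMSO was then added for 24 h at 37 °C. Reporter signal was read by luminescence after 10 min with luciferase detection reagent.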
# p53 reactivator – re-activators of mutant p53; H1299 p53-A138V BP100-luciferase reporter, luminescence, 24 h; Potency, µM (series often up to 92.2 µM), for the others: top-dose activity change, positive = activation, hits mostly activators; 0.063% of 320,000 active; AID 504706; further: % of control where 0% means no effect; nearly all actives have a fitted effect of over 45% in size
#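 H1299 (p53-null), stable ts p53-A138V + BP100-Luc; 1000 cells/well, Opti-MEM/10% FBS; cpd 4 pt, 1:5; 24 h, 37 deg C, 5% CO2; detection reagent 10 min RT; luminescence.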
# NPC1 prom act – activates the NPC1 promoter; Huh7 NPC1 promoter luciferase reporter, 24 h; Potency, µM (highest dose often 9.22 µM), inactives show top-dose activation, hits mostly activators; 2.4% of 320,000 active; further: % of control where 0% means no effect; nearly all actives have a fitted effect of over 60% in size
#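 Stably transfected Huh7 (NPC1 promoter→luciferase), 1500 cells/well in Opti-MEM + 10% FBS, 2 h settle, then compound 24 h at 37 °C. Luminescence after 10 min with Amplite reagent.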
# FLuc modulator – counter-screen for miR-21 project: firefly luciferase inhibitors or activators; P08659; Potency, µM (top dose mostly 57.5 µM), for the others: top-dose activity change, negative = inhibition, hits mostly inhibitors; AID 588342; purified FLuc, Km substrates, luminescence inhibition; 6.9% of 360,000 active;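 further: plate controls were vehicle for no effect and reference inhibitor for full effect; nearly all actives have a fitted effect of over 55% in size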
# Target sequence (P08659 whole entry, looked up): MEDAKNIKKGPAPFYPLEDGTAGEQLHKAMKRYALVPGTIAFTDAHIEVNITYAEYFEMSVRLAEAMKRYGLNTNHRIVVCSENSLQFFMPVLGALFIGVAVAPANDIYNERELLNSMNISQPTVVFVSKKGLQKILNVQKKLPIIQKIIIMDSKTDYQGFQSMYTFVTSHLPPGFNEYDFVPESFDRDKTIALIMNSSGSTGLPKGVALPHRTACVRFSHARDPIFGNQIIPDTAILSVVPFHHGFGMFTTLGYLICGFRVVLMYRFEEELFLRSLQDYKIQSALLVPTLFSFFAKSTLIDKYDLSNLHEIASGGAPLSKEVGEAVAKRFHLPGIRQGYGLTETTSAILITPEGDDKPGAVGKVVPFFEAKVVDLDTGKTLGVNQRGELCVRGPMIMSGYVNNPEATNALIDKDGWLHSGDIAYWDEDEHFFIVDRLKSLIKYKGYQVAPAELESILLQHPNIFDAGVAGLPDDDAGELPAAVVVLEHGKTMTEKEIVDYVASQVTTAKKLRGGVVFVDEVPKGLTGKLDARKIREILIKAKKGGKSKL
#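 Purified P. pyralis luciferase (10nM final) with 10uM D-luciferin and 10uM ATP (Km levels) in 50mM Tris acetate pH 7.5, 10mM Mg acetate, 0.01% Tween-20, 0.05% BSA; qHTS 6-point titration, ~60 µM downward; luminescence read.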
# SMN2 splice up – SMN2 splice variant enhancement; Potency, µM (series often up to 46.1 µM), for inactives: top-dose activity change, positive = activation, actives largely listed as activators; HEK293 SMN2-luciferase splicing reporter, luminescence, 30-36 h; 2.8% of 210,000 active; further: % of control where 0% means no effect; nearly all actives have a fitted effect of over 55% in size
#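 qHTS luciferase splicing reporter: luminescence rises when SMN2 exon 7 is included in transfected HEK293 cells. Compound exposure lasted 30-36 h at 37C, with 4.5 mM final sodium butyrate as control, followed by a ONE-Glo read.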
# An asterisk follows results filed as active; ? = inconclusive; / = not tested or not shown; [ ] = remark or other dose. The call rests on the fitted dose curve; in most records, active means well fitted curve in the direction sought with a large enough effect; inconclusive means small, poorly fitted or top-dose-only effect, or another doubt; inactive means no such curve, though single readings can be large; an effect the other way counts as inactive or inconclusive. Potency means the concentration at half of the fitted maximal effect.
SMILES,ELG1 genotoxic,Rab9 promoter act,p53 reactivator,NPC1 prom act,FLuc modulator,SMN2 splice up
Nc1c(C(=O)Nc2ccccc2Cl)nnn1-c1ccc2c(c1)OCCO2,?,1.12µM*,?,0.794µM*,1.07µM*,/
COc1cccc(CNC(=O)C2CCN(S(=O)(=O)c3cn(C)cn3)CC2)c1,/,/,/,/,-5.2%,/
CCn1c(SCC(=O)Nc2nc3ccccc3s2)nnc1-c1ccc(Br)cc1,0.5%,-0.2%,0.8%,-3.4%,0.7%,-11.7%
O=C(N/N=C1\CCCc2ccccc21)c1ccccc1Cl,?,?,12.1%,?,?,?
CC(=O)Oc1ccccc1-c1nc(/C=C/c2ccccc2)no1,9.2µM*,?,?,2.82µM*,10.7µM*,/
CCC(C)NC(=O)c1sc2nc(C)c(C(=O)Nc3ccc(C)cc3C)c(-c3ccc(Br)cc3)c2c1N (stereo unspecified),/,/,/,/,-2.5%,17.3%
COc1cccc(NC(=O)Cn2c(=O)n(Cc3ccc4c(c3)OCO4)c(=O)c3oc4ccccc4c32)c1,/,/,/,/,-1.8%,/
CCNC(=O)c1ccc(C23CC4CC(CC(C4)C2)C3)o1,-5.9%,-2.5%,-0.9%,-7.1%,13.5µM*,-6.5%
COc1ccc2nc(Nc3nc(CSc4nc5ccccc5[nH]4)cc(=O)[nH]3)nc(C)c2c1,-6.6%,-23.1%,39.8µM*,-5.4%,?,106.9%
CCC/C=C(\CCC)C(NS(=O)(=O)c1ccc(C(F)(F)F)cc1)c1ccc(-c2ccccc2)cc1 (stereo unspecified),/,/,/,/,/,-4.9%
CNC(=S)Nc1cccc(C(=O)OC)c1,17.8%,2µM*,11.1%,3.55µM*,-3.3%,/
CC(=C/c1ccc(C(C)C)cc1)/C=N/NC(=O)c1ccncc1,0.8%,28.0%,?,24.8%,2.69µM*,2.5%[1.84 µM]
Cc1ccnc(NC(=O)c2cccc(S(=O)(=O)N3CCCc4ccccc43)c2)c1,7.3µM*,0.1%,11.2%,0.1%,4.78µM*,/
N#Cc1cn(-c2ccccc2)nc1-c1cc2ccccc2oc1=O,?,-1.0%,14.6%,12.9%,0.1%,/
CC(=O)Nc1ccc(C)cc1,3.7%,0.9%,-3.6%,0.3%,-0.4%,-0.1%
Cc1cc(/C=C(\C#N)C(=O)Nc2ccccc2)c(C)n1-c1ccc2c(c1)OCO2,-4.5%,1.3%,-3.0%,6.0%,10.7µM*,-13.7%
Cc1ccccc1OCCSc1nnc(-c2ccc([N+](=O)[O-])cc2)o1,/,/,/,/,-6.5%,/
CSc1ccc(C(=O)Nc2ccc(-c3nc4ccccc4s3)c(O)c2)cc1,/,/,/,/,-0.9%,/
Oc1ccc(Cc2nccc3cc(O)c(O)cc23)cc1O,/,/,/,/,/,-7.2%[9.22 µM]
Cc1ccc(NC(=S)N2CCN(c3ccccc3F)CC2)c(C)c1,-3.1%,-5.6%,1.0%,-4.5%,2.3%,/
CCCCNC(=O)Nc1ccccc1C(=O)Nc1ccc(OC)cc1,8.4%,12.7%,5.3%,1.8%,10.7µM*,13.1%
Cn1cccc1C(=O)OCC(=O)Nc1ccc2c(c1)OCO2,?,2.82µM*,?,3.55µM*,16.9µM*,?
COc1ccc(C2CC(=O)N(CC(=O)Nc3ccc(C)c(Cl)c3)c3ccccc3S2)cc1OC (stereo unspecified),/,/,/,/,-15.2%,-8.1%
Cc1c(NC(=O)c2ccccc2N)cccc1C(=O)O,?,1.78µM*,7.3%,1.26µM*,9.53µM*,/
CCC1=C(OC(=O)N(CC)CC)N2C(=O)OC(=NCCOC)[C@]2(C)[C@H]2C1=CC[C@H]1C(=O)N(C)C(=O)[C@H]12,/,/,/,/,/,-5.5%
SMILES,ELG1 genotoxic,Rab9 promoter act,p53 reactivator,NPC1 prom act,FLuc modulator,SMN2 splice up
Cc1cc(N/N=C/c2ccc(O)cc2O)c2ccccc2n1,4.9%,0.1%,/,8.9%,1.2%,/
O=C(NN1CCCCC1)c1cccc(COc2ccc(Cl)cc2)c1,?,3.55µM*,?,?,4.78µM*,14.1µM*
CCC(=O)N1c2ccccc2CC1C(=O)NCCc1ccccc1C (stereo unspecified),/,/,/,/,-4.7%,/
Cc1ccc2nc(-c3ccc(-c4ccccn4)s3)cn2c1,1.64µM*,0.398µM*,?,0.447µM*,0.19µM*,/
CCCSC1=C(C#N)C2(CCCCC2)C(C#N)=C(N)N1,-0.8%,-7.3%,14.4%,-0.5%,21.3µM*,/
COc1ccc(N2CCOCC2)c(NC(=O)c2ccc(Br)o2)c1,-26.0%,2.1%,-16.1%,-4.4%,1.7%,/
NCc1nc2cccnc2n1Cc1ccccc1Cl,/,/,/,/,-2.1%,-8.5%
O=[N+]([O-])c1ccc(S(=O)(=O)Nc2ccc(-c3ccc(N4CCOCC4)nn3)cc2)cc1,16.9%,21.1%,7.3%,9.9%,26.9µM*,/
CCOc1ccc(C(=O)Nc2cccc(C)n2)cc1,?,1µM*,2.5%,2µM*,2.39µM*,5.01µM*
CCc1nc2nc(C)c(NS(=O)(=O)c3ccc(C(C)(C)C)cc3)c(=O)n2[nH]1,/,/,/,/,?,11.0%
O=S(=O)(Nc1ccc2nc(-c3ccc(Br)o3)[nH]c2c1)c1ccccc1,15.8%,2.82µM*,22.6%,2.82µM*,15.1µM*,9.4%
Cc1ccccc1OCC(=O)OCC(=O)c1cc(C)n(C2CC2)c1C,4.0%,1.2%,-1.6%,-3.9%,?,/
COc1cc(/C=C2/C(=O)NN(c3ccccc3)C2=O)cc(Br)c1O,9.5%,-1.5%,-0.9%,-3.8%,16.9µM*,/
Nc1ccc(C(=O)N/N=C/c2cn(Cc3ccccc3F)c3ccccc23)cc1,-5.5%,-0.7%,-6.4%,-0.4%,23.9µM*,/
CCC(C)(C)C1CCc2c(sc(NC(=O)c3cccs3)c2C(N)=O)C1 (stereo unspecified),16.6%,22.2%,-0.3%,10.8%,?,-13.3%
COc1ccc(C(=O)COC(=O)C(C(C)C)N2C(=O)C3C4C=CC(C4)C3C2=O)cc1 (stereo unspecified),-2.9%,-2.0%,4.1%,1.1%,19µM*,?
CCOc1ccccc1/C=C(/C#N)C(N)=O,2.6%,-1.6%,-2.6%,1.7%,5.3%,/
CCc1c(C)nc(Nc2nc(C)c3ccc(OC)cc3n2)[nH]c1=O,?,?,1.9%,16.4%,?,-22.8%
O=C(Nc1cccc(C(=O)O)c1)Nc1ccccc1Cl,-10.0%,0.1µM*,-10.6%,0.501µM*,0.213µM*,12.6µM*
CC(OC(=O)CCc1nc2ccccc2[nH]c1=O)c1ccccc1 (stereo unspecified),0.0%,10.9%,-2.7%,-3.0%,-4.6%,7.9%
Oc1ccc(N=Nc2n[nH]c(-c3ccccc3)n2)cc1,8.2µM*,1µM*,?,1.58µM*,3.79µM*,?
COc1ccc(Nc2nnc(-c3ccc(C)c(S(=O)(=O)N4CCN(C)CC4)c3)c3ccccc23)cc1,/,/,/,/,16.9µM*,0.1%
CC(C)(C)Cc1nnc(NC(=O)c2ccco2)s1,17.8%,?,/,?,?,/
Cc1ccc(-c2nc3ncccc3n2O)cc1,3.8%,-5.1%,4.2%,4.1%,-13.6%,/
COc1ccc(-c2cc(OC)c3ccccc3n2)cc1,-1.3%,-2.2%,9.3%,-1.7%,19µM*,8.7%
O=C(Nc1nnc(-c2ccco2)o1)c1ccc2ccccc2c1,?,-3.7%,?,2.4%,?,-1.0%

# Screening data: PubChem, National Center for Advancing Translational Sciences (NCATS)
